The source made the active and inactive calls.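 Rule for the calls: active = fitted half-maximal concentration AC50 at or below ten times the highest valid tested dose, with signal falling as DNA is displaced (actives reach about 34 µM in these data); inconclusive = flat fit at moderate signal loss, or poor fit quality; inactive = the rest, including signal rising instead of falling.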
test: acridine orange-DNA binding displacement – biochemical, fluorescence polarization, cherry-picked samples, set 2, artefact control for KSHV LANA DNA-binding inhibitor project, dose response (AID 504727); conditions: series mostly up to 35 µM

Structure (SMILES) | AC50
COc1ccc(OCC(=O)N2CCN(c3cccc(C(F)(F)F)c3)CC2)cc1 | inactive
O=C(O)C1Nc2ccc(Br)cc2C2C=CCC12 (configuration not stated) | inactive
COC(=O)\C(C(C)=O)=C(/C=C/C=C/C=C/N(C)C)N(C)C | inactive
O=C1CN=C(Nc2ccccc2Cl)N1Cc1ccc2c(c1)OCO2 | inactive
Cn1c(=O)c2c(nc(SCC(=O)NCc3ccc4c(c3)OCO4)n2Cc2ccc(Cl)cc2)n(C)c1=O | inactive
Cc1ccc(NS(=O)(=O)c2ccc(C(=O)NCCCN3CCCC3=O)cc2)cc1 | inactive
CCn1c(SCc2nc3sc(C(=O)O)c(C)c3c(=O)[nH]2)nc2ccccc21 | inactive
CCCC1(C2CCCC2)NC(=O)NC1=O (configuration not stated) | inactive
CCCCNc1c2c3c(cccc3n(C)c1=O)C(=O)c1ccccc1-2 | 2250 nM (active)
CN(C)CCCNC(=O)c1ccccc1Oc1ccccc1 | inactive
CCc1sc(C(=O)NNC(=O)CNC(=O)c2ccccc2F)cc1C | inactive
O=C(c1ccc2c(c1)CCN2S(=O)(=O)c1ccccc1)N1CCN(c2ccc(F)cc2)CC1 | inactive
O=C(c1cnn2c(-c3ccccc3)cc(-c3ccccc3)nc12)N1CCN(Cc2ccccc2)CC1 | inactive
Cc1ccc(OCC(=O)NC(=S)Nc2cccc(NC(=O)c3ccc(Cl)cc3Cl)c2)cc1 | inactive
C=CCOC(=O)C1=C[C@H](c2csc3ccccc23)C[C@H](OCc2ccc(CO)cc2)O1 | inactive
Cc1cc(C)c2c(c1)NC(C(=O)O)C1CC=CC21 (configuration not stated) | inactive
O=C(COc1cccc(F)c1)Nc1nc(-c2cccnc2)cs1 | inactive
Oc1[nH]c2ccccc2c1N=Nc1ccccc1F | inactive
CN1CCN(C(=S)c2ccc(N(C)C)cc2)CC1 | inactive
CNc1ccc2c3c(cccc13)C(=O)N(C)C2=O | 872 nM (active)
COc1ccc(C(=O)c2ccsc2N)cc1 | inactive
CCc1noc(C)c1C(=O)NCCc1c[nH]c2ccccc12 | inactive
